Laboratory results published in publication PMC7862700, “An all-to-all approach to the identification of sequence-specific readers for epigenetic DNA modifications on cytosine”.

What was measured:
Experiment in all cases: DAPPL (digital affinity profiling via proximity ligation, sequencing); 10 mM Tris-HCl pH 7.5, 50 mM NaCl, 1 mM DTT, 4% glycerol, room temperature, 30 min; GST-TFs on glutathione beads, 16-mer random dsDNA library, 0.1% formaldehyde crosslink after washing; high values mean tight binding
FLI1 = biological target: T1, FLI1 (Homo sapiens, UniProt Q01543 1-452); details: protein: recombinant; tags: N-terminal GST; dsDNA, one strand shown
T1 sequence: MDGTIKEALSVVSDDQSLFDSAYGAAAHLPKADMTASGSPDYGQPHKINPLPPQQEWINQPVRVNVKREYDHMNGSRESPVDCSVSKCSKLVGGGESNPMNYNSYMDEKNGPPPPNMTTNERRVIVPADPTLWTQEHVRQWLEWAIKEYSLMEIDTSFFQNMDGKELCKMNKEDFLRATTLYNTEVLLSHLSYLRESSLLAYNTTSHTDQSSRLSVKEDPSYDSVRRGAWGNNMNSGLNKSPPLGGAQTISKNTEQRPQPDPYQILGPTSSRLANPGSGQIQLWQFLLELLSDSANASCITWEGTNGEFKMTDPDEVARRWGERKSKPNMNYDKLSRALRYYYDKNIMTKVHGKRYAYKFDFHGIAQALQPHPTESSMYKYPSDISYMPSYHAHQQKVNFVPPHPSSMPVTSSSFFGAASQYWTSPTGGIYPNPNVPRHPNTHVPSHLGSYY
How it was run: (§1)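 GST fusions of human transcription factors were expressed in yeast and captured with glutathione beads. Once given DNA barcodes and pooled alongside a tag-only sample, they were incubated for 30 min at room temperature with 200 nmole of a random double-stranded 16-mer DNA library in Tris/NaCl/DTT/glycerol buffer, then washed, crosslinked (0.1% formaldehyde), proximity-ligated, PCR-amplified and sequenced on an Illumina NextSeq500. The binding signal of each hexamer is its read frequency for a factor divided by its frequency for the tag-only sample.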

ELK1 = biological target: T2, ELK1 (Homo sapiens, UniProt P19419 1-428); details: protein: recombinant; tags: N-terminal GST; dsDNA, one strand shown
T2 sequence: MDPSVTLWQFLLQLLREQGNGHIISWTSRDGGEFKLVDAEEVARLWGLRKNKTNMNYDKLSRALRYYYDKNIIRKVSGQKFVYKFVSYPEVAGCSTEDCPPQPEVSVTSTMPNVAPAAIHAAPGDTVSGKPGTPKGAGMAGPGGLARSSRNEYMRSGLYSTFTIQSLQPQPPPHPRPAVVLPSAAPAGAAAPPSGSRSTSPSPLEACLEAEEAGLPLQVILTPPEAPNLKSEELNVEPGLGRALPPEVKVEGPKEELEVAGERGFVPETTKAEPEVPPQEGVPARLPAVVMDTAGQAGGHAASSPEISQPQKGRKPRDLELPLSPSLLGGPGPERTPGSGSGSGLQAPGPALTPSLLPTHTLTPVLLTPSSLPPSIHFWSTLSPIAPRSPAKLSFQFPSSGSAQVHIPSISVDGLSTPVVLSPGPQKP
How it was run: as §1

GABPA = biological target: T3, GABPA (Homo sapiens, UniProt Q06546 1-454); details: protein: recombinant; tags: N-terminal GST; dsDNA, one strand shown
T3 sequence: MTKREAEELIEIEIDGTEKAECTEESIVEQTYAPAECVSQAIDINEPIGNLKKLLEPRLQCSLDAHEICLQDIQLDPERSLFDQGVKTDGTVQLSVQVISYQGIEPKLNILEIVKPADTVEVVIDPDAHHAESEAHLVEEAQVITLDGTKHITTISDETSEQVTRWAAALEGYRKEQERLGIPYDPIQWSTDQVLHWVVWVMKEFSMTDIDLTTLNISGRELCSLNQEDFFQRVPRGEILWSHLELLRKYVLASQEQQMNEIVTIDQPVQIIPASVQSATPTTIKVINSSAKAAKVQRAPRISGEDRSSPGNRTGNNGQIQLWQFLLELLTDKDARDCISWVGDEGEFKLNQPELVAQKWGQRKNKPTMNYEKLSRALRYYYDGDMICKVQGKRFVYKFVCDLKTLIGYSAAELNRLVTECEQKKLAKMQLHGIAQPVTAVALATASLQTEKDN
How it was run: as §1

ERG = biological target: T4, ERG (Homo sapiens, UniProt P11308 1-479); details: protein: recombinant; tags: N-terminal GST; dsDNA, one strand shown
T4 sequence: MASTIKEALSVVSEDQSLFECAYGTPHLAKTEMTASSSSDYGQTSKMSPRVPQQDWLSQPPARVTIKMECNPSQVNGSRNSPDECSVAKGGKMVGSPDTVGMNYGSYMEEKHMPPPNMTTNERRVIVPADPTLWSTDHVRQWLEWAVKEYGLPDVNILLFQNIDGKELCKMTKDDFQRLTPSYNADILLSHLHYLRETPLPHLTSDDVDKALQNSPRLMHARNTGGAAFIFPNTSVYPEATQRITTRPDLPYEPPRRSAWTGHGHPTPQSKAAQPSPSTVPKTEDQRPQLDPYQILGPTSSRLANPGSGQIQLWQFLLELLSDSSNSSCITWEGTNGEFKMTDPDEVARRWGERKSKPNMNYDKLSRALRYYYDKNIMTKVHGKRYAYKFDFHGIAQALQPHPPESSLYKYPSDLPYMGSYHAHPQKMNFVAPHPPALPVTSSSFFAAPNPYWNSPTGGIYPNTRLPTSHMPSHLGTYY
How it was run: as §1

ELF1 = ELF1 (Homo sapiens, UniProt P32519 1-619); details: protein: recombinant; tags: N-terminal GST; dsDNA, one strand shown
How it was run: as §1

EHF = biological target: T5, EHF (Homo sapiens, UniProt Q9NZC4 1-300); details: protein: recombinant; tags: N-terminal GST; dsDNA, one strand shown
T5 sequence: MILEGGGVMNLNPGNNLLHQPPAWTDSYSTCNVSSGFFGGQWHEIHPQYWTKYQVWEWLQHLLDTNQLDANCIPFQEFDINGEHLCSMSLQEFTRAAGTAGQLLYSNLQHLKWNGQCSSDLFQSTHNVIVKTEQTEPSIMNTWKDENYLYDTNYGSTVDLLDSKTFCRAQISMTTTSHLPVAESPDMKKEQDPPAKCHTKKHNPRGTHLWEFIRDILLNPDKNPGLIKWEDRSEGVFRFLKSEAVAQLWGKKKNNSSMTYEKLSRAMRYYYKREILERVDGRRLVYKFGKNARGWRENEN
How it was run: as §1

SPI1 = SPI1 (Homo sapiens, UniProt P17947 1-270); details: protein: recombinant; tags: N-terminal GST; dsDNA, one strand shown
How it was run: as §1

SPIB = SPIB (Homo sapiens, UniProt Q01892 1-262); details: protein: recombinant; tags: N-terminal GST; dsDNA, one strand shown
How it was run: as §1

ELK3 = biological target: T6, ELK3 (Homo sapiens, UniProt P41970 1-407); details: protein: recombinant; tags: N-terminal GST; dsDNA, one strand shown
T6 sequence: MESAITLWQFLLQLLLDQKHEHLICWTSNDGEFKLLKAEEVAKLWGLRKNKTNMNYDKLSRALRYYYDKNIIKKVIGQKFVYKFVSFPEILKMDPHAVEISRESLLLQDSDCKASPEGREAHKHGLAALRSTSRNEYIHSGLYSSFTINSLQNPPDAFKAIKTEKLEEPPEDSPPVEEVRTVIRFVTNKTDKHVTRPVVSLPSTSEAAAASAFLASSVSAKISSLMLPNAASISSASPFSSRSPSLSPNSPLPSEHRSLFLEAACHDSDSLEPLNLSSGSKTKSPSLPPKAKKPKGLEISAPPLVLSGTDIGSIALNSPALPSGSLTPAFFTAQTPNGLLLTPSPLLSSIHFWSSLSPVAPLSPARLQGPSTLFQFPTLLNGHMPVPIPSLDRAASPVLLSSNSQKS
How it was run: as §1

FEV = biological target: T7, FEV (Homo sapiens, UniProt Q99581 1-238); details: protein: recombinant; tags: N-terminal GST; dsDNA, one strand shown
T7 sequence: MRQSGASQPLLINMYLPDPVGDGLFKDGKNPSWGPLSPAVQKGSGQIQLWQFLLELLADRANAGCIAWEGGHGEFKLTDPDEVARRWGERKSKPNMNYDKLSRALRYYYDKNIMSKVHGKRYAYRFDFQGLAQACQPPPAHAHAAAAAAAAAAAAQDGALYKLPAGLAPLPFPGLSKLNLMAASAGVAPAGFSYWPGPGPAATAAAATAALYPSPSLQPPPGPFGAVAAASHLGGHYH
How it was run: as §1

ETV5 = ETV5 (Homo sapiens, UniProt P41161 1-510); details: protein: recombinant; tags: N-terminal GST; dsDNA, one strand shown
How it was run: as §1

HSF1 = HSF1 (Homo sapiens, UniProt Q00613 1-529); details: protein: recombinant; tags: N-terminal GST; chain copies: 3; dsDNA, one strand shown
How it was run: as §1

SPIC = biological target: T8, SPIC (Homo sapiens, UniProt Q8N5J4 1-248); details: protein: recombinant; tags: N-terminal GST; dsDNA, one strand shown
T8 sequence: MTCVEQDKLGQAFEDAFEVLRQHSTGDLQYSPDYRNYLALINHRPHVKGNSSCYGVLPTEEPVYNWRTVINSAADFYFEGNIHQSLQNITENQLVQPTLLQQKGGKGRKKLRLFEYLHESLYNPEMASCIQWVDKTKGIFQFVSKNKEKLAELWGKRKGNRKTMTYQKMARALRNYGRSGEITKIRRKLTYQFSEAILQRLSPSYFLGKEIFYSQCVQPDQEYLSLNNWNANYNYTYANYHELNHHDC
How it was run: as §1

ELF4 = ELF4 (Homo sapiens, UniProt Q99607 1-663); details: protein: recombinant; tags: N-terminal GST; dsDNA, one strand shown
How it was run: as §1

ELK4 = biological target: T9, ELK4 (Homo sapiens, UniProt P28324-2 1-405); details: protein: recombinant; tags: N-terminal GST; dsDNA, one strand shown
T9 sequence: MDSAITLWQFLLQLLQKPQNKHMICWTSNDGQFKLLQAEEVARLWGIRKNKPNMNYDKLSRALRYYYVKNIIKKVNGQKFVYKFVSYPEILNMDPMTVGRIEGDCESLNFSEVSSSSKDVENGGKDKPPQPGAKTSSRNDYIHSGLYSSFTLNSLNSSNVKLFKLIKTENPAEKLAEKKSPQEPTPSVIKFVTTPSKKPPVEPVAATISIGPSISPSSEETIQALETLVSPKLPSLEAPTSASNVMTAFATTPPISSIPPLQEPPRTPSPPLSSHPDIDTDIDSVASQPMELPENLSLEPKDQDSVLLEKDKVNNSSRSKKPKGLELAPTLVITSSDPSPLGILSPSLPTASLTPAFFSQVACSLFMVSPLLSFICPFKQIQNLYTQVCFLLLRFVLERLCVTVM
How it was run: as §1

ETV2 = biological target: T10, ETV2 (Homo sapiens, UniProt O00321 1-342); details: protein: recombinant; tags: N-terminal GST; dsDNA, one strand shown
T10 sequence: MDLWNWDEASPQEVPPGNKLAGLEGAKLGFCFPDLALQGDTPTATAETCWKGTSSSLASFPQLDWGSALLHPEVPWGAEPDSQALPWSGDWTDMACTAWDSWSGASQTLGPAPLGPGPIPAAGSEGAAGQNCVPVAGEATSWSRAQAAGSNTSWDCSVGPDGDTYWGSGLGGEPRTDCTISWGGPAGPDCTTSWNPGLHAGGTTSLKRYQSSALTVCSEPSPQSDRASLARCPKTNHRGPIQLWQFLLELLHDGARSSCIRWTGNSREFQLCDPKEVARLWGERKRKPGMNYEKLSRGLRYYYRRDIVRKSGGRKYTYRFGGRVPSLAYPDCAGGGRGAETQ
How it was run: as §1

ELF3 = biological target: T11, ELF3 (Homo sapiens, UniProt P78545 1-371); details: protein: recombinant; tags: N-terminal GST; dsDNA, one strand shown
T11 sequence: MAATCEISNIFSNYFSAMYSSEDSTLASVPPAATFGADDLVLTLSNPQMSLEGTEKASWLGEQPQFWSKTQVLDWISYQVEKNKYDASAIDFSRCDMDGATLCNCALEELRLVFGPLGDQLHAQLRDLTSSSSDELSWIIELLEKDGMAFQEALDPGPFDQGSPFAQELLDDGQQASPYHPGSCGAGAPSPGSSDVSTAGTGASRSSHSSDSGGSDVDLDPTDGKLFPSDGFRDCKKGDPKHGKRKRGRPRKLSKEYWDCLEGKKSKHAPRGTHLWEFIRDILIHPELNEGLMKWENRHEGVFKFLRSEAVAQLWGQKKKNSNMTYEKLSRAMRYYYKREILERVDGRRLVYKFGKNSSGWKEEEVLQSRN
How it was run: as §1

ETV1 = ETV1 (Homo sapiens, UniProt P50549 1-477); details: protein: recombinant; tags: N-terminal GST; dsDNA, one strand shown
How it was run: as §1

ELF1, sequence (P32519 whole entry): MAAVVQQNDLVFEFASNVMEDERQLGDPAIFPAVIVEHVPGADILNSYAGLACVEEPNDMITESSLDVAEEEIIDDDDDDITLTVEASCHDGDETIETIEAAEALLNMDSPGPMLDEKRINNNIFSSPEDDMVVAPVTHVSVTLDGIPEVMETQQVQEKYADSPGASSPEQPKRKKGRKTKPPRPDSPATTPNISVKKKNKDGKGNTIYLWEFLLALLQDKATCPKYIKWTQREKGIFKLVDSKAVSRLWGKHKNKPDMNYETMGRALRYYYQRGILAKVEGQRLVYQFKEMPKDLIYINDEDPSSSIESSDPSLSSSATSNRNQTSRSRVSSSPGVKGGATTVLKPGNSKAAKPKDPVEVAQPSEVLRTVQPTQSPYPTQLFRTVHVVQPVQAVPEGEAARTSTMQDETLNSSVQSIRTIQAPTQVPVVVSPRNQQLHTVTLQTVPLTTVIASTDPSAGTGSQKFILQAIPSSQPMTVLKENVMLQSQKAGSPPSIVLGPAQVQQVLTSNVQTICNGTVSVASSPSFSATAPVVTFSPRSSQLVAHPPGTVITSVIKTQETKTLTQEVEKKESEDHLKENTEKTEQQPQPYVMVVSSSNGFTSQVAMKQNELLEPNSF
ETV1, sequence (P50549 whole entry): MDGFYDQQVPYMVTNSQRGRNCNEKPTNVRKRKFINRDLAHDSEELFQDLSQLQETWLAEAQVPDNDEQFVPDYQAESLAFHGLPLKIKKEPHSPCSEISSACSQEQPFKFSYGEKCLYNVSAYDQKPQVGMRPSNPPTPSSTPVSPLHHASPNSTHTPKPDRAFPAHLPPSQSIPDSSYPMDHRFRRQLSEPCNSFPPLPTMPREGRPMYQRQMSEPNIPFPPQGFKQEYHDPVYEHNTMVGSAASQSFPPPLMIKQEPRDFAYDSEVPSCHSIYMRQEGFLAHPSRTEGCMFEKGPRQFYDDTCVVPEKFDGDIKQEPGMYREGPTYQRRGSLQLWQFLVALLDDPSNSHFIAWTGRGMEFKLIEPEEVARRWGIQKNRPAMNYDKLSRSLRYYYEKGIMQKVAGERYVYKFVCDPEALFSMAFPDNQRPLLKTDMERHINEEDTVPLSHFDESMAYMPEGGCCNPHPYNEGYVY
HSF1, sequence (Q00613 whole entry): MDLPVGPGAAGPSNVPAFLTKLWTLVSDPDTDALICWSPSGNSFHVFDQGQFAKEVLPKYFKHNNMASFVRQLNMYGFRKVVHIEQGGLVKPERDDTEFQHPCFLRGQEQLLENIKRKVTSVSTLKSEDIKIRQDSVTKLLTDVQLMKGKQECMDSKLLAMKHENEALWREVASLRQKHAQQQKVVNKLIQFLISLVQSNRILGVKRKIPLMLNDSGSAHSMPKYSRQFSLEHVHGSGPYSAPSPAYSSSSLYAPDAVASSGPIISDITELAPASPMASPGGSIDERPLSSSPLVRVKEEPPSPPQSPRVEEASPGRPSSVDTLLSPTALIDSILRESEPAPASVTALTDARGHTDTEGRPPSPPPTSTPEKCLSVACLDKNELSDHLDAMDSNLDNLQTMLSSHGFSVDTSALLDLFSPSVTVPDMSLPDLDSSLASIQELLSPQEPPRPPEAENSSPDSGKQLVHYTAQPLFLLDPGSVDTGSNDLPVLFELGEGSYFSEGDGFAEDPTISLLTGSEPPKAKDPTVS
ELF4, sequence (Q99607 whole entry): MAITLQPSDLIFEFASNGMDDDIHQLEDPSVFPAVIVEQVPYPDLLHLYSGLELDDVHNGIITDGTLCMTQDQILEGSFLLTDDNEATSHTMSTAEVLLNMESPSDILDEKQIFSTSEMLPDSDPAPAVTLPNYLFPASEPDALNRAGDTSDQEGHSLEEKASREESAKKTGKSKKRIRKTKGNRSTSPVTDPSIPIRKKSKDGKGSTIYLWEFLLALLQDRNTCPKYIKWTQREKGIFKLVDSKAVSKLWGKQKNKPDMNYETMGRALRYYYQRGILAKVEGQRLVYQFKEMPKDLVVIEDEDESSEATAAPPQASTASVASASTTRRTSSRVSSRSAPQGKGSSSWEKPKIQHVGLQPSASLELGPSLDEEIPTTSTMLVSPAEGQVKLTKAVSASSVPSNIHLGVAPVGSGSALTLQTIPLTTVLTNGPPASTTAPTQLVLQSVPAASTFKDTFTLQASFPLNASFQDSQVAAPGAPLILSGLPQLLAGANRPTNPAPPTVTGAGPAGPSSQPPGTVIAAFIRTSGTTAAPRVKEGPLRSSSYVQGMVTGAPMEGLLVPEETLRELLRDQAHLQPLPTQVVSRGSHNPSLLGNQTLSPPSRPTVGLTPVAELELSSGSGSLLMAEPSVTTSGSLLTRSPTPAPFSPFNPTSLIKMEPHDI
ETV5, sequence (P41161 whole entry): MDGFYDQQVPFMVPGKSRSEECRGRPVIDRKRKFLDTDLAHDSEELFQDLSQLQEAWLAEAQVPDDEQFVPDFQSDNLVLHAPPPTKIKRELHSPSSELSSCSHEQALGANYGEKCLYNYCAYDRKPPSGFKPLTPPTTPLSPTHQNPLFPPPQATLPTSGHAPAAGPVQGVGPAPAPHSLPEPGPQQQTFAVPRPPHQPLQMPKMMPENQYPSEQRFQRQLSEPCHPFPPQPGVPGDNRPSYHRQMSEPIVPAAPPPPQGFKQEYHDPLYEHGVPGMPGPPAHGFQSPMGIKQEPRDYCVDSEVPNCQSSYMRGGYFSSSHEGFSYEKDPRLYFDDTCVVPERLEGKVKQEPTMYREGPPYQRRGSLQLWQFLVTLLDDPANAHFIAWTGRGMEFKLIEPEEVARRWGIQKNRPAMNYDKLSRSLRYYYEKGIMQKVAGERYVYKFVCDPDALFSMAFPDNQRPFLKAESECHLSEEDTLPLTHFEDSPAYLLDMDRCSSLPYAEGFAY
SPIB, sequence (Q01892 whole entry): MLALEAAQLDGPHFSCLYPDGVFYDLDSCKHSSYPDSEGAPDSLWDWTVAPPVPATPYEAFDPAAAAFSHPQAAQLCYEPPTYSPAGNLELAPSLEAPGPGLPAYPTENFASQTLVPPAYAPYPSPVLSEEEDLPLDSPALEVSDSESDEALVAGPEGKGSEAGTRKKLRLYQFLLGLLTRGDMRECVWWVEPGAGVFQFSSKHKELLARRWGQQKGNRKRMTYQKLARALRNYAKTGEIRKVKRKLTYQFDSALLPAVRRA

In the case of ACTGCG, the binding signal (FLI1) is reported as 1.24 fold enrichment (6-mer frequency, TF over GST control), the binding signal (ELK1) is reported as 1.32 fold enrichment (6-mer frequency, TF over GST control) and the binding signal (GABPA) is reported as 1.26 fold enrichment (6-mer frequency, TF over GST control). For the same sequence, the binding signal (ERG) was 1.26 fold enrichment (6-mer frequency, TF over GST control), the binding signal (ELF1) was 1.35 fold enrichment (6-mer frequency, TF over GST control) and the binding signal (EHF) was 1.37 fold enrichment (6-mer frequency, TF over GST control). For the same sequence, the binding signal (SPI1) was 1.33 fold enrichment (6-mer frequency, TF over GST control), the binding signal (SPIB) was 1.3 fold enrichment (6-mer frequency, TF over GST control) and the binding signal (ELK3) was 1.25 fold enrichment (6-mer frequency, TF over GST control). For the same sequence, the binding signal (FEV) was 1.26 fold enrichment (6-mer frequency, TF over GST control), the binding signal (ETV5) was 1.21 fold enrichment (6-mer frequency, TF over GST control) and the binding signal (HSF1) was 1.06 fold enrichment (6-mer frequency, TF over GST control). For the same sequence, the binding signal (SPIC) was 1.14 fold enrichment (6-mer frequency, TF over GST control), the binding signal (ELF4) was 1.28 fold enrichment (6-mer frequency, TF over GST control) and the binding signal (ELK4) was 1.06 fold enrichment (6-mer frequency, TF over GST control). For the same sequence, the binding signal (ETV2) was 1.42 fold enrichment (6-mer frequency, TF over GST control), the binding signal (ELF3) was 1.16 fold enrichment (6-mer frequency, TF over GST control) and the binding signal (ETV1) was 1.27 fold enrichment (6-mer frequency, TF over GST control).
